Experimental data: PubChem BioAssay AID1159577 (Broad Institute, 2015)
Screen size: about 1,300 compounds; about 240 (18%) were called active. About 8% were inconclusive and are not listed. No rule for the calls is given here. These entries were drawn from the full list. Entries with a potency or affinity are not part of this list.

Assay: toxicity to human hepatoma HepG2 cells – cell-based, cherry-picked samples, cytotoxicity control, dose response (AID 1159577);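 also: 0% = neutral control wells and -100% = positive control wells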
Conditions: HepG2 cytotoxicity counterscreen, plate reader; series mostly up to 19.5 µM; activity change, negative = cytotoxicity: at the top concentration

| SMILES | activity change, negative = cytotoxicity |
| --- | --- |
| COc1ccc2c3c(n(C)c2c1)[C@H](CO)N(C(=O)C1CC1)CC31CN(C(=O)C2CCOCC2)C1 | -8.82% [at 21 µM] (inactive) |
| COc1ccc2c3c([nH]c2c1)[C@H](CO)N(C(=O)C1CCCCC1)CC31CCN(Cc2nccs2)CC1 | 40.4% (inactive) |
| COc1ccc2c3c([nH]c2c1)[C@@H](CO)N(C(=O)C1CCCCC1)CC31CCN(Cc2nccs2)CC1 | 2.26% (inactive) |
| COc1ccc2c3c(n(C)c2c1)[C@@H](CO)N(C(=O)C1CC1)CC31CCN(C(=O)Nc2cccc(F)c2)CC1 | 8.54% (inactive) |
| O=C(C[C@@H]1C[C@H]2c3cc(NS(=O)(=O)c4ccc(F)cc4)ccc3O[C@H]2[C@H](CO)O1)N1CCc2ccccc2C1 | 2.2% (inactive) |
| COc1cccc(CN2[C@@H](CO)[C@H](c3ccccc3)C23CN(C(=O)C2CCOCC2)C3)c1 | -7.26% (inactive) |
| CN(C)c1ccc2c(c1)[C@H]1C[C@H](CC(=O)NCc3ccc(Oc4ccccc4)cc3)O[C@H](CO)[C@H]1O2 | -25.6% (inactive) |
| CCCC(=O)N1CCC2(CC1)CN(S(=O)(=O)c1ccc(C)cc1)[C@@H](CO)c1[nH]c3cc(OC)ccc3c12 | -5.02% (inactive) |
| C[C@H]1CN([C@@H](C)CO)C(=O)c2c(c3ccccc3n2C)-c2ccccc2CO[C@@H]1CN(C)C(=O)Nc1ccc(-c2ccccc2)cc1 | 16.4% (inactive) |
| O=C(Nc1ccc(C(F)(F)F)cc1)N1[C@@H]2CNC[C@H]1C2c1ccc(/C=C/c2ccccc2)cc1 (some centres undefined) | 3.2% [at 21 µM] (inactive) |
| O=S(=O)(Cc1ccccc1)N1[C@H](CO)[C@@H](c2ccccc2)C12CN(CCC(F)(F)F)C2 | 10.8% [at 21 µM] (inactive) |
| CC(C)(C)[S@@](=O)N1Cc2cc(C(=O)NCCN3CCCCC3)nc(-c3cccc(-c4cccc(C#N)c4)c3)c2[C@H]1CCO | 13.2% (inactive) |
| COc1ccc(C#Cc2ccc3c(c2)[C@H]2[C@H](CCN2C(=O)C2CCC2)[C@@H](CO)N3)cc1 | 5.22% (inactive) |
| CN(C)CC(=O)N1[C@H](CO)[C@H](c2ccc(C#CC3CCCCC3)cc2)[C@@H]1C#N | -13.4% (inactive) |
| C[C@@H]1CN([C@H](C)CO)C(=O)c2cccc(NS(=O)(=O)c3ccccc3)c2O[C@H]1CN(C)Cc1ccc(-c2ccccc2)cc1 | 9% (inactive) |
| C/C=C/c1ccc([C@@H]2[C@H](CO)N(CC3CC3)C23CN(C(=O)c2ccc4c(c2)OCO4)C3)cc1 | 0.389% (inactive) |
| N#Cc1ccc(-c2ccc([C@@H]3[C@@H]4CN(C(=O)Nc5ccc6c(c5)OCO6)C[C@H]3N4)cc2)cc1 | 16.2% [at 21 µM] (inactive) |
| O=C(c1ccc(F)cc1)N1CC(=O)N2[C@H](CO)[C@@H](c3ccc(/C=C/c4ccccc4)cc3)[C@@H]2C1 | -4.72% (inactive) |
| O=C(C[C@H]1CC[C@@H]2[C@H](COC[C@@H](O)CN2C(=O)Nc2ccc3c(c2)OCO3)O1)N1CCN(c2ccccc2)CC1 | -4.46% (inactive) |
